Source: PubChem BioAssay (NCI)
Values joined by “and” are separate entries in the source; they are usually repeats but may differ in a detail not shown here. Equal values may be shown once. The panel holds about 83,000 compounds, 20% with a hit somewhere; the sample as a whole holds those more often.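 A percent growth of 40 corresponds to 60% growth inhibition; 0 means no net growth; -100 means all cells died. Active threshold: below 10.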 Active and inactive are the calls of the source.

Experiments:
Test in all cases: NCI-60 one-dose screen, 48 h (100 = growth as untreated, 0 = no growth, -100 = all killed)
DU-145 prostate = test system: DU-145 prostate
K-562 leukemia = test system: K-562 leukemia
MALME-3M melanoma = test system: MALME-3M melanoma
MDA-MB-231 breast = test system: MDA-MB-231 breast
RXF 393 renal = test system: RXF 393 renal
SF-268 CNS = test system: SF-268 CNS
SF-295 CNS = test system: SF-295 CNS
SF-539 CNS = test system: SF-539 CNS
UACC-257 melanoma = test system: UACC-257 melanoma
M14 melanoma = conditions: 10 µM
HCT-15 colon = test system: HCT-15 colon
HT29 colon = test system: HT29 colon
SNB-75 CNS = test system: SNB-75 CNS
SNB-19 CNS = test system: SNB-19 CNS
U251 CNS = test system: U251 CNS
PC-3 prostate = test system: PC-3 prostate
SK-MEL-5 melanoma = test system: SK-MEL-5 melanoma
UACC-62 melanoma = test system: UACC-62 melanoma
LOX IMVI melanoma = test system: LOX IMVI melanoma
SK-MEL-28 melanoma = conditions: 10 µM

Measured: growth

COc1ccc2sc3cccc(NCCN(C)C)c3c(=O)c2c1
59.7% (inactive) and -15.9% (active): RXF 393 renal; 10 µM
59.1% (inactive) and -84.9% (active): M14 melanoma
64.4% (inactive) and -96.3% (active): UACC-62 melanoma; 10 µM
51.8% (inactive) and -6.29% (active): SNB-75 CNS; 10 µM
18.6% (inactive) and -90.3% (active): MALME-3M melanoma; 10 µM
17.2% (inactive) and -40.4% (active): K-562 leukemia; 10 µM
85.8% (inactive) and -80.8% (active): SK-MEL-28 melanoma
32.2% (inactive) and -29.5% (active): HCT-15 colon; 10 µM
active: SF-295 CNS; 10 µM -16.7% and -31.7% | UACC-257 melanoma; 10 µM -83.3% | HT29 colon; 10 µM 5.38% and -36.9% | U251 CNS; 10 µM -18.1%
42.1% (inactive) and -72.9% (active): MDA-MB-231 breast; 10 µM
17.1% (inactive) and -91% (active): LOX IMVI melanoma; 10 µM
inactive: DU-145 prostate; 10 µM 53.6% and 14.8% | SF-268 CNS; 10 µM 42.9% and 12.4% | SNB-19 CNS; 10 µM 63.9% and 13.6% | PC-3 prostate; 10 µM 34.2% and 21.1%
49.8% (inactive) and -8.1% (active): SF-539 CNS; 10 µM
65.1% (inactive) and -98.2% (active): SK-MEL-5 melanoma; 10 µM

CC/C(=C(\c1ccccc1)c1ccc(OCCN(C)C)cc1)c1ccccc1
inactive: DU-145 prostate; 10 µM 65.4% | MDA-MB-231 breast; 10 µM 45.2% | SF-268 CNS; 10 µM 56.7% | SF-268 CNS; 12.5 µM 32.4% | SF-295 CNS; 10 µM 40.2% | SNB-75 CNS; 10 µM 39.9% | SNB-19 CNS; 10 µM 52.6% | PC-3 prostate; 10 µM 34.4% | SK-MEL-28 melanoma 11.3%
active: DU-145 prostate; 12.5 µM 9.12% | K-562 leukemia; 10 µM 0.0322% | K-562 leukemia; 12.5 µM -38.6% | MALME-3M melanoma; 10 µM -67.5% | MALME-3M melanoma; 12.5 µM -95.7% | MDA-MB-231 breast; 12.5 µM -26.4% | RXF 393 renal; 10 µM -22.4% | RXF 393 renal; 12.5 µM -56.8% | SF-295 CNS; 12.5 µM -68% | SF-539 CNS; 12.5 µM -95.2% | UACC-257 melanoma; 10 µM -64.3% | UACC-257 melanoma; 12.5 µM -34.3% | M14 melanoma -75% | HCT-15 colon; 10 µM 7.63% | HCT-15 colon; 12.5 µM -65% | HT29 colon; 10 µM -11.2% | HT29 colon; 12.5 µM -66.6% | SNB-75 CNS; 12.5 µM -4.48% | SNB-19 CNS; 12.5 µM 1.19% | U251 CNS; 10 µM 4.8% | U251 CNS; 12.5 µM -84.3% | PC-3 prostate; 12.5 µM -30.7% | SK-MEL-5 melanoma; 10 µM -95.2% | SK-MEL-5 melanoma; 12.5 µM -94.3% | UACC-62 melanoma; 12.5 µM -90.5% | LOX IMVI melanoma; 10 µM -43.9% | LOX IMVI melanoma; 12.5 µM -99%
